In assay [1] the test system is TRPC4 beta (transient receptor potential cation channel C4), mouse. The experiment in a line: TRPC4 cation channel opening, retest – cell-based, Fluo4 calcium, HEK293 TRPC4beta/mu-opioid, duplicates, 10 µM, confirmation (AID 2426;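 active = fluorescence ratio normalized to control raised more than 50% in primary screen plus both repeat runs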;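 as to activation: percent rise of integrated ratio over buffer wells lacking compound which define 0%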). The conditions noted are these: Fluo4 calcium fluorescence, at 10 µM; hits give high values.
Assay [2] relates to transient receptor potential cation channel C4 beta (TRPC4), mouse. The experiment in a line: TRPC4 cation channel opening, second retest – cell-based, second round, Fluo4, HEK293 TRPC4beta/mu-opioid, 1 µM, confirmation (AID 2461;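 active = primary screen active and over 50% activation in each of two duplicate runs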;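 as to activation: 0% = wells without test compound as baseline of integrated fluorescence ratio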). The following applies: Fluo4 calcium fluorescence, at 1 µM; hits give high values.
In assay [3] the test system is TRPC4 (transient receptor potential cation channel C4 beta), mouse. The experiment in a line: potentiation of DAMGO EC20 TRPC4 response – cell-based, second round, Fluo-4, HEK293 TRPC4beta/mu-opioid, 1 µM, confirmation (AID 2554;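 active = primary screen hit whose fluorescence ratio, in both repeats, exceeds the weak agonist control mean by 3 SD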). The following applies: DAMGO EC20, Fluo-4 calcium flux, at 1 µM; hits give high values. In general terms: Calcium assays in cells follow changes in intracellular calcium, usually with a dye or a luminescent sensor.

In assay [4] the test system is TRPC4 beta (transient receptor potential cation channel C4), mouse. The experiment in a line: potentiation of DAMGO EC20 TRPC4 response – cell-based, Fluo-4, HEK293 TRPC4beta/mu-opioid, confirmation (AID 2555;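 active = primary screen hit whose calcium fluorescence ratio, in both repeats, exceeds the weak agonist control mean by 3 SD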). The conditions noted are these: DAMGO EC20, Fluo-4 calcium flux, at 10 µM; hits give high values.
Assay [5] concerns the target Short transient receptor potential channel 4 (Mus musculus) (UniProt Q9QUQ5). The experiment in a line: blockers of DAMGO-evoked TRPC4 calcium flux – cell-based, Fluo4, HEK293 TRPC4beta/mu-opioid, confirmation (AID 2636;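 active = calcium signal cut by more than 3 SD below the full-agonist control yet still positive, in both repeats and the earlier primary screen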). The following applies: at 10 µM; hits give high values.
Assay [6] shares this target. The experiment in a line: blockers of DAMGO-evoked TRPC4 calcium flux – cell-based, second round, Fluo4, HEK293 TRPC4beta/mu-opioid, 1 µM, confirmation (AID 2637;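 active = calcium signal ratio cut to more than 3 SD under the fully stimulated control mean yet still positive, in both repeats and the primary screen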). The following applies: at 1 µM; hits give high values.
Assay [7] has the same target. The experiment in a line: potentiation of DAMGO-evoked TRPC4 calcium signal – cell-based, HEK293 TRPC4/mu-opioid, Fluo-4 calcium, EC20 DAMGO, dose response (AID 434941;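 active = earlier screen potentiator hit that boosts the TRPC4 ion channel at some dose, with a dose response; inactive = no potentiation, no dose response, or not a prior hit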;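 also: calcium entry triggered by an EC20 dose of DAMGO at the co-expressed mu-opioid receptor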).
The target is the same in assay [8]. The experiment in a line: block of DAMGO-driven TRPC4 calcium entry – cell-based, HEK293 TRPC4/mu-opioid, Fluo-4 calcium, dose response (AID 434942).
The target in assay [9] is Short transient receptor potential channel 6 (Mus musculus) (UniProt Q61143). The experiment in a line: TRPC6 blockade by TRPC4 inhibitor hits – cell-based, HEK293, membrane potential dye, duplicate, selectivity assay for TRPC4 inhibitor project, confirmation (AID 434948;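 active = active in primary screen and both duplicates, each dropping signal beyond three positive-control SD with fluorescence still positive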). The conditions noted are these: HEK293 TRPC6, membrane potential dye fluorescence, at 10 µM, stimulated with maximal-effect acetylcholine; hits give high values.
Chain of Short transient receptor potential channel 6 (Mus musculus) (Q61143 whole entry, looked up): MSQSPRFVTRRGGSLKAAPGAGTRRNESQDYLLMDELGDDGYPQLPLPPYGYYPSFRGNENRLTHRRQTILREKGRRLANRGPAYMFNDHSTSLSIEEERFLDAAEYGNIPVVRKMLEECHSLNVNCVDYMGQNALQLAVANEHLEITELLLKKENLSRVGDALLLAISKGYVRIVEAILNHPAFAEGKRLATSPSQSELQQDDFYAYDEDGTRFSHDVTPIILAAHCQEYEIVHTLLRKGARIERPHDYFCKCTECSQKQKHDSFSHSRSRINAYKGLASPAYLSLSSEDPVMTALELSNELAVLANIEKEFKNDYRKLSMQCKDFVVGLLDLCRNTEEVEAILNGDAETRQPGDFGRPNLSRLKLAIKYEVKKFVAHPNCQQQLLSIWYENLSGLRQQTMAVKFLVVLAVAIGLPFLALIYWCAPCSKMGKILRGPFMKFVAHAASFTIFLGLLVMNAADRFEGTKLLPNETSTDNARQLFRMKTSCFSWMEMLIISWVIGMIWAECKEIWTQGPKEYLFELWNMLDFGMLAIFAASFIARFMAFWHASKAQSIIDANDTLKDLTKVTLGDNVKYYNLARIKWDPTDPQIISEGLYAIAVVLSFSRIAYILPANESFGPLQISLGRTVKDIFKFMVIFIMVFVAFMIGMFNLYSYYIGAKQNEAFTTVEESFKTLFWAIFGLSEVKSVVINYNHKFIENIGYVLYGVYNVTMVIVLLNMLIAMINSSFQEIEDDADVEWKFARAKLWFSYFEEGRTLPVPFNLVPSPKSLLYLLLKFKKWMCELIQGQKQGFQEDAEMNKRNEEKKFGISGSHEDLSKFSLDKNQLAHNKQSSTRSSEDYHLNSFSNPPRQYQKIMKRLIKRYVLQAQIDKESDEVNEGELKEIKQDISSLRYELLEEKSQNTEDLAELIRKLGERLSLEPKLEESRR

Assay [10] shares this target. The experiment in a line: TRPC6 opening by TRPC4 activator hits – cell-based, HEK293, membrane potential dye, duplicate, selectivity assay for TRPC4 activator project, confirmation (AID 434950;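 active = membrane potential signal rise above negative control mean plus 3 SD in both duplicates, also active in the earlier TRPC4 screen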;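 as to activation: 0% = buffer only wells and 100% = acetylcholine maximal-effect wells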). The following applies: HEK293 TRPC6, membrane potential fluorescence, at 10 µM; activation: hits give high values; outcome: activation.
Assay [11] has the same target. The experiment in a line: positive modulators of mouse TRPC6 channel – HEK293 cells, membrane potential dye, duplicate, selectivity assay for TRPC4 potentiator project, confirmation (AID 434952;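 active = compound raising the membrane signal above positive-control mean plus 3 SD in both repeats, and a primary screen hit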). The following applies: HEK293 TRPC6, membrane potential dye fluorescence, at 10 µM, maximal acetylcholine added after compound; hits give high values.
The target of assay [12] is Short transient receptor potential channel 4 (Mus musculus) (UniProt Q9QUQ5). The experiment in a line: calcium flux activators in TRPC4/5HT1a cells, counter-screen for TRPC4 activator project, cell-based, second counter screen, HEK293 TRPC4/5HT1a, Fluo-4 (AID 434977;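 active = calcium signal rise above buffer-control mean plus 5 SD in both duplicates, and also a hit in the primary screen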;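 as to activation: plate controls were assay buffer for no effect and maximal serotonin response for full effect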). The following applies: Fluo-4 calcium flux, at 10 µM; hits give high values.
Chain of Short transient receptor potential channel 4 (Mus musculus) (Q9QUQ5 whole entry, looked up): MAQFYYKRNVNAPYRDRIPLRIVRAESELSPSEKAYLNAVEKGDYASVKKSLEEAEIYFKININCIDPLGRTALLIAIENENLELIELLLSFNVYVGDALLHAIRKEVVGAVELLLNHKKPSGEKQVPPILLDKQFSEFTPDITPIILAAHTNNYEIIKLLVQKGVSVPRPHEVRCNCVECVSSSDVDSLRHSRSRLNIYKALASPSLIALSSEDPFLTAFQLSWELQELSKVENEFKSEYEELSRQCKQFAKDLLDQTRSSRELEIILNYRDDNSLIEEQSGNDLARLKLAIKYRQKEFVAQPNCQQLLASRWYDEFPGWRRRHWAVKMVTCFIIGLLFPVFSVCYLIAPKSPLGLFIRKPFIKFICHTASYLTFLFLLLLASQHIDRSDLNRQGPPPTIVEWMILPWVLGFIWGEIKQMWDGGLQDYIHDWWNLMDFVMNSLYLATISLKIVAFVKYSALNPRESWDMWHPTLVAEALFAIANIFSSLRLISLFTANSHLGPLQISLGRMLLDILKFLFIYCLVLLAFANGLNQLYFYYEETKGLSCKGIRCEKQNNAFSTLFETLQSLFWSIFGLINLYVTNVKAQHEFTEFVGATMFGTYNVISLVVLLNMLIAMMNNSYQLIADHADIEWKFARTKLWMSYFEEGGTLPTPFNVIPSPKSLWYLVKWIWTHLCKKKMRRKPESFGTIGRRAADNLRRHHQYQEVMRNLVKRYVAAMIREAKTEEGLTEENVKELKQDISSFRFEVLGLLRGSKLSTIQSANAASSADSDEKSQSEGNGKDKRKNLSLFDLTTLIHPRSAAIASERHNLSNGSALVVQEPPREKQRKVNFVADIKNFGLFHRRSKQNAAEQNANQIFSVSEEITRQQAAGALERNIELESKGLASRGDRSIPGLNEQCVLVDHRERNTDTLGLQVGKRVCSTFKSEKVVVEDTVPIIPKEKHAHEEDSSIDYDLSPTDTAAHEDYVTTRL
The nature of assay [13]: serotonin-gated TRPC4 signal block – cell-based, second counter screen, HEK293 TRPC4/5HT1a, Fluo-4, counter-screen for TRPC4 inhibitor project, confirmation (AID 434978;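 active = primary screen active whose calcium signal fell more than 3 SD beyond the full-serotonin control mean in both duplicate plates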;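 also: serotonin given first at submaximal then at maximal dose after compound preincubation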). The conditions noted are these: Fluo-4 calcium flux, at 10 µM, serotonin added to trigger calcium flux; hits give high values. On the technique in general: A counterscreen serves to expose hits that act by an unwanted route or on another target.

The test system of assay [14] is TRPC4 (mouse), co-expressed with 5HT1a in HEK293. The experiment in a line: enhancement of serotonin-evoked TRPC4 response – cell-based, second counter screen, HEK293 TRPC4/5HT1a, Fluo-4, counter-screen for TRPC4 potentiator project, confirmation (AID 434979;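 active = signal rise over 3 SD above mean of control wells given weak agonist, in both repeats and first screen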). The following applies: Fluo-4 calcium flux, at 10 µM, serotonin added at its EC20 dose; hits give high values.

Assay [15] in a line: nonspecific calcium rise without TRPC4 – cell-based, HEK293 mu-opioid receptor line, counter-screen for TRPC4 activator project, confirmation (AID 449723;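 active = hit in primary screen, with calcium signal over 5 SD above buffer well mean in both duplicates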;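 also: counter screen cells carry the mu-opioid receptor alone and lack TRPC4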). The following applies: HEK293 mu-opioid cells, Fluo-4 calcium fluorescence, at 10 µM; hits give high values.
A short description of assay [16]: nonspecific potentiation of DAMGO calcium response – cell-based, HEK293 mu-opioid receptor line, counter-screen for TRPC4 allosteric potentiator project, confirmation (AID 449724;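 active = calcium signal rise more than 3 SD above the low-dose agonist control mean, in both duplicate plates and the primary screen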;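 also: HEK293 cells carrying mu-opioid receptor only with no TRPC4 channel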). The following applies: HEK293 mu-opioid receptor cells, Fluo-4 calcium flux, at 10 µM, compound added before EC20 DAMGO stimulus; hits give high values.

Results on 14 molecules are retold here after PubChem BioAssay.

For some assays here: Potency and affinity values are given separately. Activity calls are given as the source filed them.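 The calls were made as follows, unless noted: active = primary screen inhibitor hit that blocks the TRPC4 channel at some tested dose, yielding a dose curve; inactive = the rest.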

Regarding `CN(C)CCCN(C(=O)c1ccc(S(=O)(=O)N2CCc3ccccc3C2)cc1)c1nc2ccc(F)cc2s1`, the result in assay [1], in assay [2], in assay [3], in assay [4], in assay [5] and in [6] was inactive. The outcome in [7], in [8], in assay [9], in [10], in assay [11] and in [12] was inactive. For the same molecule, the outcome in assay [13], in [14], in assay [15] and in [16] was inactive.
In the case of `COc1ccc(C(CNC(=O)Cc2cccs2)N(C)C)cc1` (centres undefined), the values for the activation in [1], in assay [2] and in [10] were 102% (active), 103% (active) and 36.5% (active), respectively. Moreover, the outcome in [3], in assay [4], in assay [5], in assay [6], in assay [7] and in [8] was inactive. In addition, the outcome in assay [9], in assay [11], in [12], in [13], in assay [14] and in assay [15] was inactive. For the same molecule, the result in [16] was inactive.
Take `CN(C)C(CNC(=O)Nc1cccc(Cl)c1)c1cccnc1` (centres undefined): the result in assay [1], in [3], in assay [4], in assay [5], in [6] and in assay [7] was inactive. The result in assay [8], in assay [9], in [11], in [12], in [13] and in assay [14] was inactive. Moreover, the result in assay [15] and in assay [16] was inactive. In addition, the activation in assay [2] is 106% (active); in [10], 30.5% (active).
With `S=C(NCCc1cnc[nH]1)NC1CCCC1`, the activation was 220% (active) in assay [1], 135% (active) in [2] and 79.6% (active) in [12]. The result in [3], in assay [4], in [5], in assay [6], in [7] and in assay [8] was inactive. Further, the call in assay [9], in assay [10], in assay [11], in assay [13], in [14] and in [15] was inactive. Moreover, in [16], the result was inactive.
`CCCN(CCC)CCNC(=O)CCC(=O)Nc1ccc2nc(N3CCOCC3)cc(C)c2c1`: the activation was 99% (active) in assay [1], 67% (active) in assay [2] and 35.6% (active) in [12]. For the same molecule, the outcome in [3], in assay [4], in [5], in assay [6], in assay [7] and in assay [8] was inactive. Further, the molecule was classed as inactive in [9], in assay [10], in [11], in [13], in assay [14] and in assay [15]. In addition, in assay [16], the result was inactive.
With `Cc1sc2ncnc(NCC(c3ccco3)N(C)C)c2c1C` (centres undefined), the values for the activation in assay [1], in [2] and in assay [12] were 202% (active), 116% (active) and 91.1% (active), respectively. The result in assay [3], in [4], in assay [5], in assay [6], in assay [7] and in assay [8] was inactive. Moreover, the call in [9], in assay [10], in [11], in assay [13], in [14] and in assay [15] was inactive. Also, the result in assay [16] was inactive.
In the case of `Cn1c(N2CCN(C(=O)Nc3ccc(C(F)(F)F)cc3)CC2)nc2ccccc21`, the activation in [1] is 81% (active); in assay [12] it was 31.2% (active). Moreover, the result in assay [2], in [3], in [4], in assay [5], in assay [6] and in assay [7] was inactive. Further, the outcome in [8], in assay [9], in [10], in [11], in [13] and in assay [14] was inactive. Besides, the outcome in [15] and in assay [16] was inactive.
As for `CCOC(=O)C1(CC2CC2)CCN(Cc2cnc(-c3ccccc3C)nc2)CC1`, the result in [1], in assay [2], in assay [3], in assay [4], in assay [5] and in [6] was inactive. In addition, the result in assay [7], in [8], in [9], in assay [11], in assay [12] and in assay [13] was inactive. Moreover, the result in assay [14], in assay [15] and in assay [16] was inactive. Further, in assay [10], the activation is 59.5% (active).
In the case of `Cc1ccc(NC(=O)NCC(c2ccccc2)N(C)C)cc1` (centres undefined), the activation in assay [1] was 107% (active); in assay [2], 136% (active); in assay [10], 38.5% (active). The result in [3], in [4], in assay [5], in [6], in assay [7] and in assay [8] was inactive. Moreover, the molecule was classed as inactive in [9], in assay [11], in assay [12], in assay [13], in assay [14] and in assay [15]. The result in [16] was inactive.
For the molecule `Cc1cccc(NC(=S)NCC(c2ccccc2)N(C)C)c1` (centres undefined), the activation was 176% (active) in assay [1], 152% (active) in [2] and 39.5% (active) in [10]. In addition, the result in assay [3], in [4], in assay [5], in assay [6], in [7] and in assay [8] was inactive. Moreover, the result in [9], in assay [11], in [12], in assay [13], in [14] and in assay [15] was inactive. The result in assay [16] was inactive.
With `O=C(NC(=S)NNC(=O)c1cccs1)c1ccc(Br)o1`, the activation in assay [1] was 202% (active); in assay [12] it was 117% (active); in assay [15], 28.6% (active). Further, the outcome in [2], in [3], in assay [4], in [5], in assay [6] and in assay [7] was inactive. Further, the result in assay [8], in assay [9], in [10], in [11], in [13] and in [14] was inactive. Further, the outcome in assay [16] was inactive.
For the molecule `CN1CCN(c2ccc(NC(=O)COc3cccc4ccccc34)cc2)CC1`, the activation in assay [1] is 135% (active). The outcome in assay [2], in assay [3], in [4], in assay [5], in [6] and in [7] was inactive. Moreover, the outcome in assay [8], in [9], in [10], in assay [11], in [12] and in [13] was inactive. For the same molecule, the result in assay [14], in [15] and in assay [16] was inactive.
Consider `CC(C)(C)C(=O)/C=c1\s/c(=C\c2ccc(-c3ccc([N+](=O)[O-])cc3)o2)c(=O)n1CC(=O)NC(N)=O`, for which the activation in assay [1] was 63% (active); in assay [10], 534% (active); in [12], 30% (active); in assay [15], 68.5% (active); in assay [16], 1220% (active). The result in [2], in assay [3], in [5], in assay [6], in [7] and in [8] was inactive. In addition, the result in [9] and in assay [13] was inactive. In addition, the potentiation in assay [4] was 36% (active); in assay [14] it was 14% (active). In [11], the potentiation, percent of control is 436% (active).
With `Cc1sc(NC(=O)c2ccccc2)c(C(=O)NCCN(C)C)c1C`, the activation in assay [1] was 128% (active); in assay [12], 12.1% (active). Besides, the result in [2], in [3], in assay [4], in assay [5], in assay [6] and in assay [7] was inactive. For the same molecule, the outcome in assay [8], in assay [9], in assay [10], in assay [11], in [13] and in assay [14] was inactive. Moreover, the outcome in [15] and in assay [16] was inactive.
